# Measured values taken from PubChem BioAssay (NCI).
# Where “and” joins values, the source holds several entries; their conditions need not be identical. Equal entries are not always repeated. The panel holds about 83,000 compounds, 20% with a hit somewhere; the sample as a whole holds those more often.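 96-well plates, one dose, 48 hours. Percent growth reported; active if below 10.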 Calls of active or inactive are those of the source.
# Tested on: COLO 205 colon
# Assay: NCI-60 one-dose screen, 48 h (100 = growth as untreated, 0 = no growth, -100 = all killed)
# Conditions: 10 µM
# Experimental: Cells are grown in 96 well plates and exposed to the test compound for 48 hours. Compounds are tested at a single concentration, which is 10^-5 M for most compounds. The reported endpoint is percent growth (GI% or GIPRCNT), where numbers from 0 - 100% represent growth inhibition, and numbers from -100% - 0 represent cell death. For example, a value of 40 represents 60% growth inhibition. A value of 0 means no net growth occurred over the course of the experiment. A value of -40 indicates 40% of cells at the beginning of the experiment died by the end of the experiment. A value of -100 means all cells are dead at the end of the experiment.
# NCI-60 Human Tumor Cell Lines Screen was performed using the standard one-dose NCI protocol, which is described in more detail at https://dtp.cancer.gov/discovery_development/nci-60/default.htm.
# Compounds with GIPRCNT values below 10 were considered active. Activity score was based on GIPRCNT using the following formula: […]
# Score is 0 for GIPRCNT values of 100 or above, 50 for GIPRCNT values of 0, and 100 for GIPRCNT values of -100.
row,Structure (SMILES),growth
1,CC1(C)OB(c2ccc(Cn3cc(F)c(=O)[nH]c3=O)cc2)OC1(C)C,120% (inactive)

# Same assay, conditions: 10 µM unless noted
row,Structure (SMILES),growth
1,Clc1ccc(SSc2ccc(Cl)cc2)cc1,99.6% (inactive) and 113% (inactive)
2,O=C(N/N=C/c1cccc2ccccc12)C1CC1,112% (inactive) and 117% (inactive)
3,CC(/C=N/N1C(=O)c2ccccc2C1=O)c1ccccc1 (stereo not given),114% (inactive)
4,Cc1cc(=O)[nH]c(O)c1C#N,111% (inactive) and 104% (inactive)
5,CC(C)(O)Cn1cc(-c2ccc3nc(OC4CC4)ccc3c2)c2c(N)ncnc21,91.3% (inactive) and 58.7% (inactive)
6,COc1ccc(-c2ncnc3c2ncn3C/C=C/CCl)cc1,87.5% (inactive) and 94.1% (inactive)
7,Cc1cccc(/C=C\C(=O)c2ccc(Cl)cc2)c1,121% (inactive) and 111% (inactive)
8,CCNC(=O)Nc1ccc(-c2nc3c(c(N4CCOC[C@@H]4C)n2)CCN(C2COC2)C3)cc1,28.4% (inactive) and 3.31% (active)
9,COc1ccc2nc(Cl)cc(C)c2c1,104% (inactive) and 131% (inactive)
10,CNC(=O)c1cccc(-c2ccc3c(N4CCOC[C@@H]4C)nc(N4CCOC[C@@H]4C)nc3n2)c1,4.53% (active) and -11.4% (active)
11,C1CCCCNCCC1,121% (inactive)
12,N#C/C(=C1C=C/C(=N/O)C(Br)=C/1)c1ccccc1,83.2% (inactive)
13,COc1cc(C(=O)c2ccc3c(c2)OCO3)cc(OC)c1OC,19.2% (inactive) and 20.8% (inactive)
14,Cc1[nH]c(-c2nc3ccccc3[nH]2)c(C)c1C(=O)NC(C)C1CCCCC1 (stereo not given),-60.3% [100 µM] (active)
15,CC(C)Cc1ccc(C(C)C(=O)NCc2ccc(Cn3c(=O)sn(CCCI)c3=O)cc2)cc1 (stereo not given),-62.4% (active)
16,OC(COc1cccc2ccccc12)CN1CCN(c2ccc(Cl)cc2)CC1 (stereo not given),121% (inactive)
17,O=C(O)c1cc(C(=O)O)cc([N+](=O)[O-])c1,110% (inactive)
18,CO/N=C/C=C\C(=O)N/C=C/C[C@H]1/C=C/[C@H](O)/C=C\C=C\c2cccc(O)c2C(=O)O1,15.2% (inactive) and 14.3% (inactive)
19,O=[N+]([O-])c1ccc2nc3c4ccccc4c4ccccc4c3nc2c1,71.4% (inactive)

row,Structure (SMILES),growth
1,CN(C)c1ccc2nc3ccc(N)cc3[n+](-c3ccccc3)c2c1,-62.8% (active) and -12.6% (active)
2,CNC(=O)c1cc(Oc2ccc(NC(=O)Nc3ccc(Cl)c(C(F)(F)F)c3)cc2)ccn1,-46% (active) and -24.7% (active)
3,COc1cc2c(c(OC)c1OC)-c1ccc(OC)c(=O)cc1[C@@H](NC(C)=O)CC2,-36.4% (active) and 3.13% (active) and -47.6% (active)
4,COc1ccc2c(=O)cc(-c3ccccc3)[nH]c2c1,-19.6% (active) and -7.06% (active)
5,N/C(=N\N=C\c1ccc2c(c1)OCO2)N/N=C\c1ccc2c(c1)OCO2,108% (inactive) and 94.5% (inactive)
6,Cc1c(Cl)cccc1NCN1C(=O)c2ccccc2C1=O,105% (inactive)
7,CC(O)(CC(=O)CC(=O)c1ccccc1)c1ccccc1 (stereo not given),127% (inactive)
8,CCOC(=O)C(CNc1ccccc1)C(=O)OCC,106% (inactive)
9,CC(C(=O)O)n1cc(C#N)c(=O)[nH]c1=O (stereo not given),103% (inactive) and 112% (inactive)
10,CC1(c2ccc3ccccc3c2)CCC(=O)O1 (stereo not given),99.3% (inactive)
11,O=C(O)C1(C(=O)O)CCC1.[NH2-].[NH2-].[Pt+2],106% (inactive) and 115% (inactive)
12,CN1CCN(C2CCN(C(=O)Nc3cc(Oc4ccc(NC(=O)C5(C(=O)Nc6ccc(F)cc6)CC5)c(F)c4)ccn3)CC2)CC1,-78.3% (active) and 85.6% (inactive)
13,Clc1nc(Oc2ccccc2)nc(-c2cn(-c3ccccc3)c3ccccc23)n1,98.1% (inactive)
14,CN1CCN(CCC=C2c3ccccc3Sc3ccc(S(=O)(=O)N(C)C)cc32)CC1,-83.1% (active) and 44% (inactive)
15,O=C(Nc1cccc(Cl)c1)c1cc2ccccc2cc1O,104% (inactive) and 42.6% (inactive)
16,O=[N+]([O-])c1ccc(/C=N\NC(=S)Nc2ccc(F)cc2)cc1,104% (inactive) and 103% (inactive)
17,CCN(CC)CCNc1cc(-c2cccc(OC(F)(F)F)c2)nc2ccc(N3CCCC3)cc12,32.5% (inactive) and -76.5% (active) and -46.9% (active)
18,COc1cc2nc(N3CCN(C(=O)C4COc5ccccc5O4)CC3)nc(N)c2cc1OC (stereo not given),93.6% (inactive) and 104% (inactive)
19,OCCN1CCN(CCO)CC1,105% (inactive) and 113% (inactive)

# Same assay, conditions: 50 µM
row,Structure (SMILES),growth
1,CC1(C)OB(c2ccc(Cn3cc(F)c(=O)[nH]c3=O)cc2)OC1(C)C,36.4% (inactive)
